Screening data deposited in PubChem by NMMLSC.
BoNT F protease – blocks Botulinum neurotoxin F light chain protease; actives 0.22% (n = 360,000); Multiplex microsphere protease cleavage assay, flow cytometry; inhibition, % at 10 µM; AID 588497; in the data active = inhibition above about 35%, passing the limit was not always enough; inconclusive = no clear call, values can overlap the other calls; also: plate controls were buffer without enzyme for full effect and enzyme alone for no effect
BoNT-A LC inh2 – blocks Botulinum neurotoxin A light chain protease | AID 588499 | actives 0.17% (n = 360,000) | inhibition, % at 10 µM | multiplex microsphere protease substrate cleavage, flow cytometry; also: plate controls were buffer without enzyme for full effect and enzyme alone for no effect
Bead autofluor – compound fluorescence in toxin protease inhibitor counterscreen; fluorescence intensity (test concentration not listed); compound autofluorescence counterscreen, microsphere flow cytometry; hits give high values; actives 3.1% (n = 360,000); in the data active = fluorescence intensity above about 16000; inconclusive = no clear call, values can overlap the other calls
Anthrax LF prot – anthrax lethal factor protease inhibition; actives 0.12% (n = 360,000); multiplex microsphere protease cleavage assay, LF; inhibition, % at 10 µM; P15917; AID 588501; also: plate controls were buffer without enzyme for full effect and enzyme alone for no effect
Active calls of the source: *; ? = inconclusive. Sampled rows, rich in hits. Any-hit rate of the full collection: about 3.5%. Rule as the data show it, unless noted: active = inhibition above about 30%; inconclusive = no clear call, values can overlap the other calls; inactive = below that.

SMILES	BoNT F protease	BoNT-A LC inh2	Bead autofluor	Anthrax LF prot
C[C@@H](NS(=O)(=O)c1cc(Cl)ccc1F)[C@H](O)c1ccccc1	-1	0	3001	-1
COC(=O)c1sccc1NC(=O)c1cc(-c2ccc(C)cc2)nc2ccccc12	-8	0	2623	0
COc1cccc(/C=N/N2CCN(c3ccccc3OC)CC2)c1	-5	-4	24263*	-5
COc1ccc(N(C(=O)c2snc(C(N)=O)c2N)C(C(=O)NC2CCCC2)c2ccc3ncccc3c2)cc1 (centres undefined)	0	3	3441	-10
CN(C(=O)Cn1nnc2ccccc2c1=O)C1CCCCC1	15	5	3033	8
CCOc1cc(C2C(C#N)=C(N)OC(C)=C2C(C)=O)cc(Br)c1O (centres undefined)	4	2	7340	2
CCCc1[nH]n(-c2nc3ccccc3s2)c(=O)c1C=NCCN1CCOCC1	27	?	15365	-7
COCn1c(-c2cccc(Br)c2)nc2ccccc21	0	?	19656*	-5
CCCCn1c(N)c(N(CC)C(=O)COc2ccc(C#N)cc2)c(=O)[nH]c1=O	8	0	4574	0
COC(=O)c1cccc(NC(=O)CSc2nc(=O)cc(N)n2-c2ccccc2)c1	0	-1	16937*	-3
CCOc1nc(-c2ccc(OC)cc2)ccc1-c1noc(C)n1	-4	?	21728*	-2
Cc1nc(NC(=O)c2cc(-n3cnnc3)ccc2Cl)ccc1Br	-5	-5	21255*	0
Cc1ccc(-c2nnc(SCC(=O)NNC(=O)COc3cccc(C)c3)n2C)cc1	1	0	22497*	2
COc1ccc(CN2C(=O)c3cccnc3C2Nc2ccc(C)cc2)cc1 (centres undefined)	-9	-1	3688	2
COc1ccc(CCC2(C)NC(=O)N(C(C)C(=O)Nc3ccccc3F)C2=O)cc1 (centres undefined)	-8	0	4009	-5
CCN(CC)S(=O)(=O)c1cccc(C(=O)NCCc2ccccc2)c1	0	-3	16952*	-3
Cc1c(Cl)cccc1NC(=O)CCN1CCCCCC1	-10	-2	8142	19
O=C(NCc1ccncc1)[C@@H]1CCCN1C(=O)[C@H]1CCCN1	-24	-2	7991	-4
Cc1ccc(S(=O)(=O)N2C(=O)CCC2C(=O)N2CCN(C)CC2)cc1 (centres undefined)	3	1	22032*	0
CN(C)CCOC(C1CCCCC1)C1CCCCC1	-4	-3	24587*	-6
Fc1ccc(Cn2cnc3ccccc32)cc1	6	0	3812	-2
COCCCn1c(SCc2nnc(-c3ccc(OC)c(OC)c3)o2)nnc1-c1ccncc1	5	0	2806	2
Cc1cccc(C)c1C(O)c1ncc(-c2cccc3ccccc23)[nH]1 (centres undefined)	1	0	3574	-3
C[C@H](O)[C@@H]1C(=O)N2CCc3ccc(-c4ccccc4)cc3[C@@H]2C[C@@H]1N(C)C(=S)Nc1ccc(F)cc1	-1	0	3065	-3
CCOc1cc(/C=C2\SC(=S)N(Nc3ccccc3)C2=O)ccc1O	30	39*	3712	42*
SMILES	BoNT F protease	BoNT-A LC inh2	Bead autofluor	Anthrax LF prot
CCOC(=O)N1CCN(Cc2nc(-c3ccccc3)no2)CC1	-15	-2	3206	-3
COC(=O)C1=C(C)NC(=O)CC1c1ccc(F)c(Br)c1 (centres undefined)	1	?	23452*	-1
CCc1nc2c(OCCOC)cccn2c1N(C)C(=O)Nc1ccccc1OC	-1	0	2850	-7
O=C1CCCC(O)=C1C(C#Cc1ccccc1)C1=C(O)CCCC1=O	-7	-4	17723*	1
Clc1ccc(-c2nnc3sc(-c4ccc(Br)o4)nn23)cc1	-11	0	2967	-1
CC1=C(C(=O)Nc2ccccc2C)C(c2ccc(C)o2)N2C(=O)CSC2=N1 (centres undefined)	3	4	20714*	-8
Cc1cccc(CN2CCN(C3CN(Cc4cn(Cc5ccccc5C(F)(F)F)nn4)S(=O)(=O)C3)CC2)c1 (centres undefined)	9	0	5473	4
CC(C)C(=O)c1cc2c(cc1NC(=O)c1ccccc1)OCCO2	-3	?	23685*	-2
N#Cc1ccsc1NC(=O)CSc1ncn[nH]1	1	3	22762*	0
COc1ccc(C2=NOC(C(=O)N3CCOCC3)C2)cc1OC (centres undefined)	-5	-5	23787*	0
Clc1ncnc2c1oc1ccccc12	-44	-1	4242	1
S=C(Nc1ccccc1)Nc1ccc(OCc2ccccc2)cc1	4	?	19054*	-6
